Bioassay records: PubChem BioAssay, several laboratories
Most compounds without a hit are left out; they make up all but 2% or so of the library.
Bim-Mcl-1 – inhibitors of Bim peptide binding to Mcl-1, primary screen, biochemical, bead-based flow cytometry, multiplex; Bim peptide-Mcl-1 binding; inhibition, % at 10 µM; 190,000 tested, 0.1% active; in the data active = inhibition above about 40%;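 note: 0% = no compound tracer wells and 100% = peptide blocker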
Target sequence (Q07820 whole entry, looked up): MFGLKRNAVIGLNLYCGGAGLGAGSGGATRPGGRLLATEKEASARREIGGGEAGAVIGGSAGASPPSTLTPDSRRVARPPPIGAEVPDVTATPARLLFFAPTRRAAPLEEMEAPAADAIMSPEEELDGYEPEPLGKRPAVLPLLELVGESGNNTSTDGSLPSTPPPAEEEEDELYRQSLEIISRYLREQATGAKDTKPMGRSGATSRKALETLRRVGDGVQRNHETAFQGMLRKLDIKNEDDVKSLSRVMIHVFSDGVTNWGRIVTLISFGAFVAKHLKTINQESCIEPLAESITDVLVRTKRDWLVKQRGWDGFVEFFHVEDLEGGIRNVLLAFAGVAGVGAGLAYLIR
MCL1 BIM primary – inhibitors of MCL1 binding to BIM-BH3, primary screen, biochemical, fluorescence polarization. Induced myeloid leukemia cell differentiation protein Mcl-1 (Homo sapiens), Q07820. inhibition, % at 10.9 µM. GST-MCL1 / FITC-Bim-BH3 fluorescence polarization. 320,000 tested, 0.68% active. AID 2057, 2009;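 active = inhibition above the mean inhibition of all tested compounds plus 3 SD, set per campaign, cut at about 40% in these data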;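 note: 0% = DMSO wells and 100% = unlabeled Bim-BH3 peptide control; higher means more loss of mP so more displacement of Bim peptide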
Mcl1 Bid PPI – Mcl-1/Bid binding inhibitors, primary screen, biochemical, TR-FRET, 1536-well; Induced myeloid leukemia cell differentiation protein Mcl-1 (Homo sapiens), Q07820; TR-FRET Mcl-1/Bid-Dy647 peptide binding; inhibition, % at 21.7 µM; 220,000 tested, 0.97% active; AID 1021, 2008;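 active = compounds that cut the binding signal by more than half at the single screening dose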;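 note: His-tagged Mcl-1 with europium anti-His antibody binding Bid BH3 peptide; 0% = Mcl-1 plus peptide wells and 100% = peptide-only wells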
Mcl1-Noxa inh – Mcl-1/Noxa binding inhibitors, primary screen, biochemical, TR-FRET, 1536-well; Induced myeloid leukemia cell differentiation protein Mcl-1 (Homo sapiens), Q07820; TR-FRET Mcl-1/Noxa peptide binding, 2 h; inhibition, % at 21.7 µM; 220,000 tested, 1.5% active; AID 1022, 2008;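 active = compounds that cut the protein-peptide binding signal by more than 50% relative to plate controls in a single-dose test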;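 note: His-tagged Mcl-1 with rhodamine Noxa BH3 peptide and terbium anti-His antibody; 0% = Mcl-1 plus Noxa peptide wells and 100% = peptide-only wells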
BCLXL inh confirm – Bcl-xL inhibitors blocking Bim BH3 binding, confirmation, counter-screen for MCL1 inhibitor project, biochemical, fluorescence polarization; shares compounds with MCL1 BIM primary; GST-Bcl-xL / FITC-Bim BH3 peptide FP binding; inhibition, % at 10.9 µM; 1,700 tested, 54% active; AID 2166, 2009;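 active = inhibition above a cutoff equal to the mean inhibition of all tested compounds plus 3 SD, cut at about 30% in these data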;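 note: 0% = DMSO wells and 100% = unlabeled Bim BH3 control peptide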
Target sequence (Q07817 whole entry, looked up): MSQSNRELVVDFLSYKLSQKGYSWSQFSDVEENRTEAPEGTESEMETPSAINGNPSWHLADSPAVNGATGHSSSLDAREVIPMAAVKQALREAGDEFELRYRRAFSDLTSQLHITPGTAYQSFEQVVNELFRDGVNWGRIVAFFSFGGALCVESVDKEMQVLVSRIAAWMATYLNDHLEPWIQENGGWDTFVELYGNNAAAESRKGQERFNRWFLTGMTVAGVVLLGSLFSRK
MCL1 BIM confirm – inhibitors of MCL1 binding to BIM-BH3, confirmation, biochemical, fluorescence polarization, triplicate; inhibition, % at 10.9 µM; 1,700 tested, 61% active; GST-MCL1 / FITC-Bim-BH3 fluorescence polarization; shares compounds with MCL1 BIM primary;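 active = inhibition above the average of all tested compounds plus 3 SD, cut at about 40% in these data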;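 note: 0% = DMSO wells and 100% = unlabeled Bim-BH3 control peptide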
* hit, by the source's call; / = no result given; + = active, no number; ! = repeats disagree.

SMILES | Bim-Mcl-1 | MCL1 BIM primary | Mcl1 Bid PPI | Mcl1-Noxa inh | BCLXL inh confirm | MCL1 BIM confirm
c1ccc2c(c1)N1CCCN=C1N2CCN1CCCCC1 | 1.0 | 2.5 | 2.4 | 23.1 | / | /
O=C(CCN1C(=O)C2CC=C(Cl)CC2C1=O)N1CCCCC1 (stereo unspecified) | -1.0 | 55.6* | -30.2 | -1.7 | 56.1* | 65.8*
CCOc1ccc(CCNC(=O)C2CSC3(C)CCC(=O)N23)cc1OCC (stereo unspecified) | / | -2.3 | / | / | / | /
Cn1c(=O)c2[nH]c(-c3ccccc3Cl)c(O)c2n(C)c1=O | -6.0 | 134.0* | -7.7 | 16.5 | 48.6* | 77.2*
O=C(O)c1cc(-n2[nH]c(=O)c3ccccc3c2=O)ccc1Cl | / | 3.5 | / | / | / | /
CCCCC(=Nc1ccc(N)cc1)C1=C(O)C(C(=O)OC)C(C)(C)CC1=O (stereo unspecified) | 0.0 | 32.2 | -39.0 | 13.6 | / | /
CC(=O)N1CCc2c(sc(NC(=O)C3CCCN3S(=O)(=O)c3cccs3)c2C(N)=O)C1 (stereo unspecified) | / | 64.2* | / | / | 66.8* | 76.0*
CC(=O)c1ccc2c(c1)N(CCCN1CCC(CCO)CC1)c1ccccc1S2 | / | 43.6* | / | / | 27.6 | 33.3
O=C(Nc1nc2n(n1)C(c1ccc(F)cc1)CC(c1ccccc1)N2)c1ccco1 (stereo unspecified) | / | -1.1 | -9.3 | -2.5 | / | /
COc1ccccc1NC(=O)c1ccccc1NS(C)(=O)=O | 0.0 | 8.0 | -2.5 | 4.9 | / | /
COc1ccc(NC(=O)CN(C)C(=O)c2cc3c(s2)CCCCC3)cc1 | / | -1.1 | / | / | / | /
Cc1ccc(S(=O)(=O)c2nc(Cc3ccccc3)oc2N2CCOCC2)cc1 | / | 58.5* | / | / | 14.0 | 79.2*
O=C1C(Nc2cccc(O)c2)=C(N2CCCCC2)C(=O)c2ccccc21 | 3.0 | 54.6* | -61.8 | 30.3 | 19.3 | 37.3
CN1CC=C2C(C#N)=C(N)C(C#N)(C#N)[C@H](c3cccc(Cl)c3)C2C1 (stereo partly specified) | -2.0 | 115.5* | -33.7 | 13.3 | 31.1* | 36.1
CCOc1ccc(N2C(=O)CC(N(Cc3ccco3)C(=O)CCC(=O)O)C2=O)cc1 (stereo unspecified) | -1.0 | 8.0 | -13.4 | -1.3 | / | /
Cn1c(=O)c2[nH]c(-c3ccccc3)c(O)c2n(C)c1=O | -2.0 | + | -70.5 | 26.6 | 142.1* | 159.4*
COc1ccc(S(=O)(=O)/N=C2/NC(=O)/C(=C\c3cc(OC)c(OC)cc3[N+](=O)[O-])S2)cc1 | -1.0 | 11.4 | -15.6 | 5.4 | / | /
CCOc1ccc(C(=S)N2CCN(C)CC2)cc1 | -9.0 | 6.0 | -42.4 | 7.0 | / | /
Oc1[nH]c2ccc(Br)cc2c1N=Nc1ccc(F)cc1 | / | + | / | / | 143.1* | 198.0*
COCCN(C(=O)COC(=O)c1cc2c(s1)CCC2)c1c(N)n(Cc2ccccc2)c(=O)[nH]c1=O | / | 90.8* | / | / | 39.8* | 88.4*
COCCNC(=O)CN1C(=O)NC(c2ccccc2)(c2ccccc2)C1=O | / | -3.9 | / | / | / | /
O=C(O)CN1C(=O)/C(=C\c2cc([N+](=O)[O-])ccc2OCc2ccccc2Cl)SC1=S | / | 50.7* | / | / | 22.1 | 47.2*
COc1ccc(-n2c(N)c(C(=O)NCc3ccco3)c3nc4ccccc4nc32)cc1OC | 0.0 | 1.7 | 45.3 | 33.8 | / | /
C=CCOc1ccc(C2OC34CCCCC3C(C#N)(C#N)C2(C#N)C(=N)O4)cc1 (stereo unspecified) | 2.0 | 114.8* | -86.7 | -3.7 | 76.0* | 93.9*
CCCCSc1nnc(-c2ccccc2NC(C)=O)c(=O)[nH]1 | -1.0 | -0.4 | -25.3 | 9.8 | / | /
SMILES | Bim-Mcl-1 | MCL1 BIM primary | Mcl1 Bid PPI | Mcl1-Noxa inh | BCLXL inh confirm | MCL1 BIM confirm
COc1ccc(OC)c2c1C(=O)c1ccccc1C2=O | 1.0 | + | -20.2 | 15.0 | + | +
CCOC(=O)C1CCN(C(=O)c2cc(COc3ccc(OC)c4ccccc34)on2)CC1 | / | 0.8 | / | / | / | /
CC(NC(=O)CNC(=O)C(Cc1ccccc1)NC(=O)OCc1ccccc1)C(N)=O (stereo unspecified) | 1.0 | 3.9 | 0.5 | -13.4 | / | /
CCCN1CCN(S(=O)(=O)c2cn(C)nc2C)CC1 | / | 84.4* | / | / | 76.9* | 96.0*
CCn1c(CSc2ncccn2)nnc1SCC(=O)N1CCc2ccccc21 | -4.0 | 102.8* | -5.1 | 29.9 | 6.6 | -1.4
CC(C)Oc1cccc(C(=O)C2CCCN(Cc3cnc(N4CCOCC4)s3)C2)c1 (stereo unspecified) | -3.0 | 1.0 | -32.0 | 12.6 | / | /
Cc1cccc(N2CSC3=C(C#N)C(c4ccc(C)o4)CC(=O)N3C2)c1 (stereo unspecified) | -11.0 | 54.4* | 70.9* | 107.5* | 4.7 | 34.7
Nc1ccc(O)c2c1C(=O)c1ccccc1C2=O | 4.0 | 157.8* | -103.9 | 102.8* | 120.4* | 176.8*
CC(C)(C)OC(=O)NN1CC(=O)N2Cc3[nH]c4ccccc4c3C[C@H]2C1=O | / | -8.3 | / | / | / | /
NS(=O)(=O)c1ccc(CCNC(=O)c2cc(-c3ccccn3)nc3ccc(Br)cc23)cc1 | 5.0 | 5.0 | -35.6 | 21.6 | / | /
Cc1ccc(-c2cc(C(=O)NCc3ccco3)c3ccccc3n2)o1 | 0.0 | 51.4* | 0.6 | 66.1* | 30.3* | 58.4*
O=C(CN1CCCc2ccccc21)NC(=O)NCc1ccccc1 | / | 3.7 | -49.8 | -9.8 | / | /
CN(C(=O)CN1C(=O)NC(C)(c2cccc(Br)c2)C1=O)C1CCCCC1 (stereo unspecified) | / | 82.2* | / | / | 3.7 | 0.0
O=C(Nc1ccc([N+](=O)[O-])cc1)c1ccc(S(=O)(=O)N2CCCC2)cc1 | / | 58.2* | / | / | -0.4 | 7.5
O=C1/C(=C\c2cc([N+](=O)[O-])ccc2O)SC(=S)N1Cc1ccc(Cl)cc1 | / | 65.5* | / | / | 88.0* | 104.7*
COc1ccc(C(=O)N/N=C/c2c[nH]c3ccccc23)cc1 | / | 10.7 | / | / | / | /
CCN(CC)c1ccc2cc(-c3nc4ccccc4[nH]3)c(=O)oc2c1 | 3.0 | 75.5* | 96.3* | 26.2 | 89.5* | 105.0*
Cc1cc(F)ccc1S(=O)(=O)N1CCCOC1CNC(=O)C(=O)NC1CCCCC1 (stereo unspecified) | / | -5.6 | / | / | / | /
O=C(O)c1cc(-c2cc3ccccc3o2)nn1-c1ccccc1 | -2.0 | -2.6 | 4.5 | 9.4 | / | /
COc1cccc2c1C(=O)c1ccc3ccccc3c1C2=O | -58.0 | 1.6 | 47.7 | 46.9 | / | /
CCCCN(C(=O)c1cc(-c2ccco2)nc2ccccc12)c1c(N)n(CCCC)c(=O)[nH]c1=O | / | 45.1* | / | / | 16.9 | 31.0
O=C(O)Cc1c[nH]c2cccc(O)c12 | 0.0 | 45.4* | 22.6 | 80.9* | 15.2 | 32.0
CC(=O)Nc1ccc(NC(=O)c2ccccc2S(=O)(=O)c2ccc([N+](=O)[O-])cc2)cc1 | -1.0 | 1.6 | 2.8 | 1.6 | / | /
O=C(OC1CCOC1=O)c1cc(S(=O)(=O)N2CCOCC2)c(Cl)cc1Cl (stereo unspecified) | / | -1.5 | / | / | / | /
